Results filed as inconclusive are left out. Calls come from the whole dose curve; as a rule, active = well fitted curve in either direction with a large enough effect (not every such curve was filed as active); inconclusive = small, poorly fitted or top-dose-only effect, or another doubt; inactive = flat fitted curve, though single readings scatter.
assay: AP1 Signaling Pathway (AID 357); details: ME-180 (cervical carcinoma) AP-1-bla reporter, EGF-induced, beta-lactamase ratio, 5 h; at 17.2 µM (top of the series) unless noted;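 note: ME-180 reporter cells stimulated with EGF at its EC50 level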
Summary of the method: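 Read-out was the 460nm/530nm emission ratio (excitation 405nm) after CCF4 loading for 2.5 hours at room temperature. Cells carried an AP-1-driven beta-lactamase reporter, were stimulated with EC50 EGF plus compound for 5 hours, and AC50 values came from titrations.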
% is set by controls: 0 for no effect and ±100 for the full control effect.

Activity change, negative = inhibition, inactive:
CCOC(=O)CCc1c(C)c(C#N)c2nc3ccccc3n2c1-n1ccnc1C -3.36%
COc1cc(C)nc(Nc2nc(C)c(C(C)=O)s2)n1 12.9%
CC12CCC(C(=O)NCCCN3CCOCC3)(OC1=O)C2(C)C (stereo not given) 12%
COc1ccc(Nc2nnc(C)c3ccccc23)cc1C(N)=O -4.55%
CCOC(=O)C1CSc2[nH]c(=O)sc2C1c1ccccc1 (stereo not given) 0.248%
CCOc1cccc(-c2nnc3sc(-c4ccco4)nn23)c1 -1.16%
COC(=O)CSc1nc2c(c(=O)n(C)c(=O)n2C)n1CCC(C)C 10.4%
O=C1OC2CCC1(c1ccccc1)C2 (stereo not given) -4.71%
Cc1ccc(C2CC(C(F)(F)F)n3ncc(C(N)=O)c3N2)cc1 (stereo not given) -3.17%
COc1cc(C(=O)NCC(=O)n2nc(C)cc2C)cc(OC)c1OC 0.479%
O=C1C2ON(c3ccccc3)C(c3ccncc3)C2C(=O)N1c1ccc(Br)cc1 (stereo not given) -1.42%
COc1ccccc1NC(=O)c1c(C)cc(=O)oc1C 13%
CCOc1ccc(-c2nnc3sc(-c4c(OC)cccc4OC)nn23)cc1 3.89%
Cc1nc(SC2C=CS(=O)(=O)C2)n[nH]1 (stereo not given) 5.25%
Cc1ccc(C2C(C(=O)c3cc4ccccc4o3)=C(O)C(=O)N2CCCN(C)C)cc1 (stereo not given) 4.95%
COc1ccc(C(=O)Nc2ccccc2N2CCOCC2)cc1Br -21.1%
COc1cc(C2CC(C(F)(F)F)n3ncc(C(=O)O)c3N2)cc(OC)c1OC (stereo not given) 6.2%
CCc1nc2n[nH]c(N)c2c2c1CCCC2 -12.2%
c1coc(CNc2ncnc3ccccc23)c1 -22.1%
CC(C)CNc1nc2c(c(=O)n(C)c(=O)n2C)n1Cc1cccc(Br)c1 -13.5%
COc1cc(C2C(C(=O)c3sc(C)nc3C)=C(O)C(=O)N2CCN(C)C)cc(OC)c1OC (stereo not given) -0.396%
COc1ccc2oc(=O)c(-c3nc(C)cs3)cc2c1 19.7%
Cc1cc(C)n(Cc2cc(C)c(Cn3nc(C)cc3C)cc2C)n1 14.4%
CCN(CC)C(=O)CSC1=C(C#N)C(c2cccs2)C=C(C)N1 (stereo not given) -28.4%
COc1ccc(CC(=O)OCN2C(=O)c3ccccc3C2=O)cc1 11.9%
Cn1c(-n2c(-c3ccco3)nc3ccccc3c2=O)nc2ccccc21 -5.43%
CN(C)CCNC(=O)C12CC3(C)CC(C)(CC(C)(C3)C1)C2 7.28%
C=CCSc1nc(C)c(CC=C)c(=O)[nH]1 -0.627%
O=C1NCC(COCC2CC=CCC2)O1 (stereo not given) 9.6%
COCCOC(=O)c1c(C)nc(SCC(=O)Nc2ccc(C)cc2)c(C#N)c1-c1ccco1 -27.8%
Cc1cc(=O)oc(C)c1C(=O)NCCNC(=O)c1c(C)cc(=O)oc1C 7.25%
CC1(C2(O)CC(c3ccccc3)ON2)CCCCC1 (stereo not given) 11.4%
CC(C)c1nc2n[nH]c(N)c2c2c1CCC2 3.28%
COCCOC(=O)C1=C(C)OC(N)=C(C#N)C1c1ccco1 (stereo not given) 0.22%
CC(=O)C(=[N+]=[N-])C(=O)NCc1ccccc1 7.12%
CCOC(=O)CSc1nc2sc3c(c2c(=O)[nH]1)CC(C)(C)OC3 6.27%
COc1cccc(-c2nn3c(-c4ccccn4)nnc3s2)c1 -5.18%
O=C(c1coc(=O)c(Br)c1)N1CCOCC1 6.25%
COCCN(Cc1ccccc1)P(=O)(O)c1ccccc1OCC(=O)O -2.92%
CCCCn1c(=O)n(C)c(=O)c2c3c(sc21)COC(C)(C)C3 -4.87%

assay: NFAT Signaling Pathway (AID 444); details: Jurkat NFAT-bla M1, carbachol, beta-lactamase ratio, 5 h; at 17.2 µM (top of the series) unless noted;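 note: carbachol stimulus at about its EC50 of 1 µM final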
Summary of the method: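 Read-out: CCF4 FRET ratio (460 nm/530 nm) after 1 h RT dye loading, used for %activity and AC50 from titration series. Cells: Jurkat NFAT-β-lactamase/M1 line, treated with compound plus 1 uM carbachol for 5 h, 37 °C.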

Activity change, negative = inhibition, inactive:
CCOC(=O)CCc1c(C)c(C#N)c2nc3ccccc3n2c1-n1ccnc1C -1.61%
COc1cc(C)nc(Nc2nc(C)c(C(C)=O)s2)n1 -2.73%
CC12CCC(C(=O)NCCCN3CCOCC3)(OC1=O)C2(C)C (stereo not given) 10.5%
COc1ccc(Nc2nnc(C)c3ccccc23)cc1C(N)=O 10.7%
CCOC(=O)C1CSc2[nH]c(=O)sc2C1c1ccccc1 (stereo not given) -1.24%
CCOc1cccc(-c2nnc3sc(-c4ccco4)nn23)c1 18.2%
COC(=O)CSc1nc2c(c(=O)n(C)c(=O)n2C)n1CCC(C)C -5.51%
O=C1OC2CCC1(c1ccccc1)C2 (stereo not given) 10%
Cc1ccc(C2CC(C(F)(F)F)n3ncc(C(N)=O)c3N2)cc1 (stereo not given) 2.37%
COc1cc(C(=O)NCC(=O)n2nc(C)cc2C)cc(OC)c1OC -4.87%
O=C1C2ON(c3ccccc3)C(c3ccncc3)C2C(=O)N1c1ccc(Br)cc1 (stereo not given) 10.7%
COc1ccccc1NC(=O)c1c(C)cc(=O)oc1C 12.5%
CCOc1ccc(-c2nnc3sc(-c4c(OC)cccc4OC)nn23)cc1 -3.46%
Cc1nc(SC2C=CS(=O)(=O)C2)n[nH]1 (stereo not given) 11.6%
Cc1ccc(C2C(C(=O)c3cc4ccccc4o3)=C(O)C(=O)N2CCCN(C)C)cc1 (stereo not given) -2.86%
COc1ccc(C(=O)Nc2ccccc2N2CCOCC2)cc1Br 9.59%
COc1cc(C2CC(C(F)(F)F)n3ncc(C(=O)O)c3N2)cc(OC)c1OC (stereo not given) -3.76%
CCc1nc2n[nH]c(N)c2c2c1CCCC2 1.69%
c1coc(CNc2ncnc3ccccc23)c1 -14.7%
CC(C)CNc1nc2c(c(=O)n(C)c(=O)n2C)n1Cc1cccc(Br)c1 -2.14%
COc1cc(C2C(C(=O)c3sc(C)nc3C)=C(O)C(=O)N2CCN(C)C)cc(OC)c1OC (stereo not given) 1.9%
COc1ccc2oc(=O)c(-c3nc(C)cs3)cc2c1 -8.83%
Cc1cc(C)n(Cc2cc(C)c(Cn3nc(C)cc3C)cc2C)n1 -3.13%
CCN(CC)C(=O)CSC1=C(C#N)C(c2cccs2)C=C(C)N1 (stereo not given) -9.19%
COc1ccc(CC(=O)OCN2C(=O)c3ccccc3C2=O)cc1 -7.12%
Cn1c(-n2c(-c3ccco3)nc3ccccc3c2=O)nc2ccccc21 -6.94%
CN(C)CCNC(=O)C12CC3(C)CC(C)(CC(C)(C3)C1)C2 -25.2%
C=CCSc1nc(C)c(CC=C)c(=O)[nH]1 -22.4%
O=C1NCC(COCC2CC=CCC2)O1 (stereo not given) 15%
COCCOC(=O)c1c(C)nc(SCC(=O)Nc2ccc(C)cc2)c(C#N)c1-c1ccco1 -11.8%
Cc1cc(=O)oc(C)c1C(=O)NCCNC(=O)c1c(C)cc(=O)oc1C 6.33%
CC1(C2(O)CC(c3ccccc3)ON2)CCCCC1 (stereo not given) -10.5%
CC(C)c1nc2n[nH]c(N)c2c2c1CCC2 9.31%
COCCOC(=O)C1=C(C)OC(N)=C(C#N)C1c1ccco1 (stereo not given) -14.6%
CC(=O)C(=[N+]=[N-])C(=O)NCc1ccccc1 -14.9%
CCOC(=O)CSc1nc2sc3c(c2c(=O)[nH]1)CC(C)(C)OC3 6.58%
COc1cccc(-c2nn3c(-c4ccccn4)nnc3s2)c1 -17%
O=C(c1coc(=O)c(Br)c1)N1CCOCC1 21.3%
COCCN(Cc1ccccc1)P(=O)(O)c1ccccc1OCC(=O)O -4.16%
CCCCn1c(=O)n(C)c(=O)c2c3c(sc21)COC(C)(C)C3 5.64%

Reference: PubChem BioAssay (NCATS)
